Measured values: PubChem BioAssay AID1224904 (Broad Institute, 2016)
Screen size: about 37,000 compounds; about 290 (0.78%) were called active. Inconclusive results (about 10%) are left out.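 The calls were made as follows: active = mean inhibition of at least 10% in the main channel, exceeding the control channel by a set limit; inconclusive = inhibition of 10% or more but channel gap under a set limit; inactive = mean inhibition below 10%.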 The list comes from a sample in which actives are over-represented; it also holds similar structures and randomly drawn compounds.

Assay: inhibitors of DUX4-driven ZSCAN4 reporter expression, primary screen, 293T cells, Gaussia and Italica luciferase (AID 1224904);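 as to activity change, negative = inhibition: 0% = median of neutral control wells and -100% = median of positive control wells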
Details: 293T-iDUX4 ZSCAN4-Gaussia luciferase reporter, 24 h, stronger effect = lower value, concentration not given here; for Gaussia minus Italica difference: measured here: selective DUX4 reporter inhibition
[1] = measured here: Italica tet-on control reporter

| Compound | activity change, negative = inhibition | activity change, negative = inhibition [1] [%] | Gaussia minus Italica difference [%] |
| --- | --- | --- | --- |
| COCC#Cc1cnc2c(c1)C(=O)N([C@H](C)CO)C[C@H](C)[C@H](CN(C)Cc1ccc(-c3ccccc3)cc1)O2 | -1.2% (inactive) | -1.59 | 0.393 |
| CCCN1C[C@@H](C)[C@@H](OC)CN(C)C(=O)c2cc(NC(=O)Nc3cccc(F)c3)ccc2OC[C@@H]1C | -9.36% (inactive) | -5.66 | -3.7 |
| CCCN1[C@H](C(=O)N2CCCCC2)[C@@H](CO)[C@@H]2Cn3c(ccc(-c4ccccc4F)c3=O)[C@@H]21 | -5.69% (inactive) | -0.135 | -5.56 |
| O=C(Nc1ccccc1F)N1C[C@H]2[C@@H](c3ccccc31)[C@H](CO)N2C(=O)c1ccccn1 | -3.65% (inactive) | -2.86 | -0.784 |
| C[C@@H]1CN([C@H](C)CO)C(=O)c2c(c3ccccc3n2C)-c2ccccc2CO[C@@H]1CN(C)Cc1ccc(F)cc1 | -34.5% (active) | -8.76 | -25.8 |
| C[C@@H]1CN([C@@H](C)CO)C(=O)c2c(c3ccccc3n2C)-c2ccccc2CO[C@@H]1CN(C)S(=O)(=O)CC(F)(F)F | 18.5% (inactive) | 1.21 | 17.3 |
| C[C@H](CO)N1C[C@H](C)[C@H](CN(C)C(=O)CCN(C)C)OCc2ccccc2-c2c(n(C)c3ccccc23)C1=O | 0.0892% (inactive) | 6.32 | -6.23 |
| O=C(CC(F)(F)F)N1C[C@H]2[C@@H](c3ccccc31)[C@H](CO)N2C(=O)Cc1cccnc1 | 2.67% (inactive) | 0.448 | 2.22 |
| COc1cccc(CN2[C@H](CO)[C@@H]3c4ccccc4N(C(=O)c4ccncc4)C[C@@H]32)c1 | -3.19% (inactive) | 4.06 | -7.25 |
